# Bioassay records: PubChem, National Center for Advancing Translational Sciences (NCATS)
# Only some compounds are listed: those with a hit (about 19% of all), similar ones and a draw of the others.
# VP16 counter: VP16 counterscreen qHTS for inhibitors of ROR gamma transcriptional activity | Drosophila S2 Gal4-VP16 UAS-luciferase, luminescence, 20 h | AID 2546, 2010 | 310,000 compounds, 3.5% hits | Potency, µM (titrated, usually from 53.6 µM), for inactives: top-dose activity, negative = inhibition, most hits filed as inhibitors;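 further: Gal4-VP16 expression switched on by copper sulfate through the metallothionein promoter; nearly all actives have a fitted effect of over 50% in size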
# TDP1 inh: qHTS Assay for Inhibitors of Tyrosyl-DNA Phosphodiesterase (TDP1); Tyrosyl-DNA phosphodiesterase 1 (Homo sapiens), Q9NUW8; 350,000 compounds, 0.28% hits; Potency, µM (top dose mostly 130 µM), for inactives: top-dose activity change, negative = inhibition, actives largely listed as inhibitors; recombinant TDP1, AlphaScreen DNA substrate cleavage; further: nearly all actives have a fitted effect of over 40% in size
# Target sequence (Q9NUW8 whole entry, looked up): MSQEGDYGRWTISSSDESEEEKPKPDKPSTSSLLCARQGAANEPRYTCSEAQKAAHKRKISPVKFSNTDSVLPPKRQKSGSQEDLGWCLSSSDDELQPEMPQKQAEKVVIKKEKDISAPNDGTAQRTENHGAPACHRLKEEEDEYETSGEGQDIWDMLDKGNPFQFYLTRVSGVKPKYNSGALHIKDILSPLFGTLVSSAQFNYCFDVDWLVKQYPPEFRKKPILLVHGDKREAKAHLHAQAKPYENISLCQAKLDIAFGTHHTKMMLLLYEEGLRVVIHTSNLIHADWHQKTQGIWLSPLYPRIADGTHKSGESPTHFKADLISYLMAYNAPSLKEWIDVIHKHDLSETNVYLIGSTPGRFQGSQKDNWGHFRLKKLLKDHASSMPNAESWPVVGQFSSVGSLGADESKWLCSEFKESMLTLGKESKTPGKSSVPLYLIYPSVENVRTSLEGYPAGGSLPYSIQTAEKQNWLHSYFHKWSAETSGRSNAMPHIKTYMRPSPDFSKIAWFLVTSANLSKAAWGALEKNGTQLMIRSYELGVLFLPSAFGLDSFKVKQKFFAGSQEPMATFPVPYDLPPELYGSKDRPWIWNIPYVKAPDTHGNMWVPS
#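 Tdp1 1 nM final; 15 min RT w/ cpd; substrate 15 nM, 5 min; beads 10 ug/ml, 10 min; AlphaScreen read. Neg ctrl: no enzyme.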
# DT40 TDP1 CPT: qHTS for Inhibitors of human tyrosyl-DNA phosphodiesterase 1 (TDP1): qHTS in cells in presence of CPT; chicken DT40 Tdp1-/-;hTDP1 cells + 20 nM CPT, ATP luminescence, 48 h; Potency, µM (top dose mostly 46.2 µM), inactives show at the top dose activity change, negative = growth inhibition, usual class: inhibitors; 420,000 compounds, 12% hits; AID 686979, 2013; further: nearly all actives have a fitted effect of over 55% in size
#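 Chicken DT40 Tdp1-/- cells stably complemented with human TDP1 were seeded at 400 cells/well in medium containing 20 nM camptothecin, exposed to pin-transferred compounds, and grown at 37 °C for at least 48 hr. Viability was read as ATP luminescence.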
# RORgamma inh: qHTS for inhibitors of ROR gamma transcriptional activity; Drosophila S2 Gal4-RORgamma UAS-luciferase reporter, 20 h; Potency, µM (series often up to 53.6 µM), without a hit: at the highest dose activity change, negative = inhibition, usual class: inhibitors; 310,000 compounds, 5.4% hits; AID 2551, 2010; further: nearly all actives have a fitted effect of over 60% in size
#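 Stably transfected Drosophila Schneider cells are the test system, with ROR gamma fused to Gal4 and luciferase under UAS control; luminescence is read after 20 hr of 700 uM copper sulfate induction at ambient temperature.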
# DT40 TDP1 no CPT: qHTS for Inhibitors of human tyrosyl-DNA phosphodiesterase 1 (TDP1): qHTS in cells in absence of CPT; DT40 Tdp1-/- hTDP1 cells, no CPT, ATP luminescence, 48 h; Potency, µM (series often up to 46.2 µM), for inactives: at the highest dose activity change, negative = growth inhibition, hits mostly inhibitors; AID 686978, 2013; 420,000 compounds, 15% hits; further: nearly all actives have a fitted effect of over 55% in size
#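 Luminescent ATP content (CellTiter-Glo) served as the growth readout. Knockout chicken DT40 cells expressing human TDP1 were exposed to compounds without camptothecin for a minimum 48 hr at 37 °C.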
# An asterisk follows results filed as active; ? = inconclusive; / = not tested or not shown; [ ] = another dose, or the depositor's remark. The call rests on the fitted dose curve; in most records, active means well fitted curve in the direction sought with a large enough effect; inconclusive means small, poorly fitted or top-dose-only effect, or another doubt; inactive means no such curve, though single readings can be large; an effect the other way counts as inactive or inconclusive. On the % scale 0 is the no-effect control and ±100 the full control effect; potency means the concentration at half of the fitted maximal effect.
SMILES,VP16 counter,TDP1 inh,DT40 TDP1 CPT,RORgamma inh,DT40 TDP1 no CPT
CCC1(c2cccc(Cl)c2)NC(=O)N(Cc2cc(C(=O)OC)c(C)o2)C1=O (configuration not stated),11%,-3%,26µM*,0%,18µM*
Cc1ccc2nc(NC(=O)c3nc(SCc4ccccc4C)ncc3Cl)sc2c1,/,5%,-29%,/,16µM*
Cc1ccc(-c2ccc(C(=O)NCc3ccccc3)o2)c2ccccc12,0%,1%,23µM*,3%,?
Cc1ccc(NC(=O)c2cccs2)cc1NC(=O)c1cccc(F)c1,-7%,/,-11%,-4%,?
O=C1OCC(CC2=C(O)C(=O)OC2)=C1O,/,/,3%,/,-7%
CC(=O)OC[C@@H]1O[C@H](C/C=N\O[C@@H]2O[C@H](COC(C)=O)[C@@H](OC(C)=O)[C@H](OC(C)=O)[C@H]2OC(C)=O)C=C[C@@H]1OC(C)=O,-9%[10 µM],9%[21 µM],/,3%[10 µM],/
O=C(OCc1ccccc1)c1cnc(Cl)c(Cl)c1,7%,/,-1%,-14%,0%
COc1ccc(C=O)cc1CSc1ccccn1,4%,8%,3%,-3%,6%
C/C(=N\NC(=O)C1(C)CC1(Br)Br)c1ccc(NC(=O)c2ccc(C)o2)cc1 (configuration not stated),11%,5%,13µM*,-1%,18µM*
FC(F)(F)c1ccc(/C=N/NC(=S)NC2CCCCC2)cc1,4.5µM*,8%,?,0.63µM*,5.8µM*
Cc1cccc(-c2nc(CS(=O)CC(=O)NC3CCCCC3)c(C)o2)c1 (configuration not stated),-5%,4%,-21%,-2%,-20%
Cn1cccc1CC(=O)N/N=C/c1cccc([N+](=O)[O-])c1,13%,8%,3%,29%,-28%
CN(C)c1nc(C=C(C#N)C#N)c(Cl)n1-c1ccc(F)cc1,-3%,0%,4.1µM*,14µM*,5.2µM*
COc1ccc(-c2nn(-c3ccccc3)cc2C(=O)Nc2nccs2)cc1,11µM*,12%,?,7.1µM*,?
c1ccc(-c2nnc3sc(CN4CCC5(CC4)OCCO5)cn23)cc1,11%,0%,-12%,21%,-29%
COc1cc(C(C(=O)NC2CCCCC2)N(C(=O)Cc2c[nH]c3ccccc23)c2ccc(C)cc2)cc(OC)c1OC (configuration not stated),-6%,3%,23µM*,-7%[10 µM],26µM*
CCCNC(=O)COC(=O)c1ccccc1C(=O)c1ccc(Cl)c([N+](=O)[O-])c1,-28%,3%,?,-25%,10µM*
COc1cc(NC(=O)CSc2nc3ccccc3cc2Cc2ccccc2)cc(OC)c1,-2%,7%,?,9%,?
COc1ccc(CC(=O)Nc2cc(S(=O)(=O)N3CCOCC3)ccc2N2CCCC2)c(OC)c1,/,/,-24%,/,-9%
Cc1ccccc1-c1nc(CN2CCC(C(=O)NC3CCN(Cc4ccccc4)CC3)CC2)c(C)o1,/,/,21µM*,/,?
CC1CCC(NC(=O)c2ccc3snnc3c2)CC1 (configuration not stated),-24%,4%,-20%,18%,-27%
O=C(CCCOc1ccc(Cl)cc1Cl)NCCc1nnc2ccccn12,-5%,-4%,-19%,40%,-23%
COc1ccc(S(=O)(=O)NCC(c2ccc(N(C)C)cc2)N2CCc3ccccc32)cc1F (configuration not stated),/,11%,?,/,?
O=C(NC(=S)N(CC1CCC1)CC1CCCO1)c1cccc([N+](=O)[O-])c1 (configuration not stated),0.28µM*,9%,?,56µM*,?
CCn1c(=O)cc(OCC(=O)NCc2ccco2)c2ccccc21,1%,?,2%,4%,-19%
CC1(C(=O)Nc2ccc3c(c2)OCO3)Cc2c(-c3cccc(C(N)=O)c3)ccnc2O1 (configuration not stated),/,/,2.9µM*,/,4.1µM*
